Source: PubChem BioAssay (The Scripps Research Institute Molecular Screening Center)
CHO-K1 Ca antag: counter-screen for M1 antagonists: effect in parental CHO-K1 cells; ATP-induced calcium, Fluo-8 fluorescence; inhibition, % at 3 µM; hit rate 0.6% among 360,000;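 active = inhibition above a per-plate cutoff, the plate's mean sample inhibition plus 3 SD, cut at about 24% in these data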;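 note: 0% = DMSO plus EC80 ATP and 100% = DMSO alone without ATP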
M1 ag: human M1 muscarinic receptor agonists, primary screen, Fluo-8 calcium fluorescence, CHO-K1 cells, HTS. hit rate 0.33% among 360,000. activation, % at 3 µM. CHO-K1 hM1, agonist mode; 0% DMSO, 100% acetylcholine EC100. AID 588814, 2011. Muscarinic acetylcholine receptor M1 (Homo sapiens), P11229;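 active = activation above the run's mean compound activation plus 3 SD, cut at about 16% in these data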;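 note: peak over basal fluorescence ratio within a 140 s kinetic read after compound addition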
Target sequence (P11229 whole entry, looked up): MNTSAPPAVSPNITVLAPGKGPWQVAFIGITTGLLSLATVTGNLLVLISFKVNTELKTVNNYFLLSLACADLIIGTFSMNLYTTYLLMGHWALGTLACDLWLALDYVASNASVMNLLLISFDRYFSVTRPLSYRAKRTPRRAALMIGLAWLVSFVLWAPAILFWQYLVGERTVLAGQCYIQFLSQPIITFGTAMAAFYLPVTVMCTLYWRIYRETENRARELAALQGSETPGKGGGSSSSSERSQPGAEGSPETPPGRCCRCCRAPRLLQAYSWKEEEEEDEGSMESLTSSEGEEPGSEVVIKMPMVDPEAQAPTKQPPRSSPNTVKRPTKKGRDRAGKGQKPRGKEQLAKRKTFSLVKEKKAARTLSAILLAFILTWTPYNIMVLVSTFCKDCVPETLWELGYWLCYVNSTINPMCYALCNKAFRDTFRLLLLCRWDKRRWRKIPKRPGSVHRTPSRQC
M1 PAM parental: nonselective calcium activators in parental CHO-K1 cells, primary screen, counter-screen for M1 PAM project, cell-based, Fluo-8 calcium fluorescence, full deck, 1536-well. ATP EC20; 0% at ATP EC20, 100% at ATP max. hit rate 0.02% among 360,000. activation, % at 3 µM;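 active = activation above the run cutoff, the mean activation of all test compounds plus 3 SD, cut at about 40% in these data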;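 note: peak over basal fluorescence ratio in a 140 s read after ATP addition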
M1 PAM: human M1 muscarinic receptor positive allosteric modulators, primary screen, CHO-K1 cells, Fluo-8 calcium fluorescence, 1536-well. AID 588819, 2011. Muscarinic acetylcholine receptor M1 (Homo sapiens), P11229. activation, % at 3 µM. CHO-K1 hM1, ACh EC20; 0% = ACh EC20, 100% = maximal ACh. hit rate 0.088% among 360,000; in the data active = activation above about 19%, passing the limit was not always enough
CHRM1 antagonist: human M1 muscarinic receptor antagonists, primary screen, CHO-K1 cells, Fluo-8 calcium fluorescence, 1536-well. hit rate 1.3% among 360,000. CHO-K1 hM1, ACh EC80 antagonist. AID 588852, 2011. inhibition, % at 3 µM. Muscarinic acetylcholine receptor M1 (Homo sapiens), P11229;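 active = percent inhibition above its own plate's cutoff, namely the mean of that plate's compound wells plus 3 SD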;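 note: peak over basal fluorescence ratio during 140 s after agonist addition; 0% = ACh EC80 plus DMSO and 100% = DMSO alone without agonist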
CHO-K1 Ca ag: counter-screen for M1 agonists: effect in parental CHO-K1 cells | activation, % at 3 µM | hit rate 0.48% among 360,000 | Fluo-8 calcium fluorescence; scaled to maximal ATP response, vehicle zero; in the data active = activation above about 15%;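 note: untransfected CHO-K1 host cells lacking M1 receptor as counterscreen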
* hit, by the source's call; . = not tested or not shown. Only some compounds are listed: those with a hit (about 2.3% of all), similar ones and a draw of the others.

SMILES	CHO-K1 Ca antag	M1 ag	M1 PAM parental	M1 PAM	CHRM1 antagonist	CHO-K1 Ca ag
Cc1ccc(NC(=O)C2CCN(S(=O)(=O)c3ccc4c(c3)NC(=O)C(C)S4)CC2)cc1C (centres undefined)	19	0	-18	-12	36	10
COc1ccccc1CCN1CCCC(CN(C)CC(C)(C)CO)C1 (centres undefined)	-4	-10	7	-20	47*	-1
Cc1ccc(OCCCCN2CCC(C)CC2)cc1	-12	-10	11	-7	4	0
CCN(CC)CCOC(=O)C1(c2ccccc2)CCOCC1	10	-7	-7	-23	8	0
CCc1cc(C(=O)NCC(c2ccco2)N2CCCCC2)sc1C (centres undefined)	1	-9	-16	-19	29*	-1
COc1ccc(C2(c3ccc(OC)cc3)NC(=O)N(CC(=O)Nc3ccc(C(N)=O)cc3)C2=O)cc1	4	-3	-20	-4	7	-1
CN(C)C(CNC(=O)CCC(=O)c1ccc(Br)cc1)c1ccccc1 (centres undefined)	-14	-8	-3	-28	35*	2
CCOC1=C2CN(S(=O)(=O)c3ccc(C)cc3)[C@H](c3cccc(Cl)c3)C[C@H]2[C@H]2C(=O)N(c3ccccc3)C(=O)[C@H]2C1	10	-2	15	6	-1	4
COc1ccc(O)c(C(=O)c2coc(=N)c(C(=O)Nc3ccc(SC(F)F)cc3)c2)c1	9	0	-5	-13	30	17*
O=C1c2ccccc2C(O)N1Cc1cccs1 (centres undefined)	-4	-6	26	11	-9	15
COc1ccc(NC(=O)CN2CCN(c3ccc(Cl)cc3)CC2)c(OC)c1	-21	-3	42*	-1	-4	0
CC(=O)Oc1ccc2c(c1)Oc1cc(OC(C)=O)ccc1C21OC(=O)c2ccccc21	101*	974*	-12	-29	102*	824*
O=C1CCCC[C@@H](CO)[C@H](O)C[C@H](c2ccccc2)O1	-25	.	19	.	.	2
CC(Sc1ccc(Cl)cc1)C(=O)N(C)CC(=O)Nc1ccc(N2CCOCC2)cc1 (centres undefined)	5	-2	-10	-7	18*	2
Cc1nc(-c2ccccc2)sc1C(N)=O	-16	-3	22	0	-21	0
O=[N+]([O-])c1ccccc1NC1CCN(Cc2ccccc2)CC1	8	-9	-19	-25	47*	0
Cc1noc(C)c1CSc1nc2ccccc2[nH]1	9	-8	-2	-20	24*	0
O=C(NCC(F)(F)F)c1ccc2sc([C@@H]3O[C@H](CO)[C@H](O)[C@H](O)[C@H]3O)nc2c1	-7	6	-2	14	-4	0
CN(C)c1ccc(/C=C(/C#N)C(=O)Nc2nc3c(s2)CCN(Cc2ccccc2)C3)cc1	14	19*	-3	-15	24*	12
C/C(=N\N1CCCCC1)c1ccccc1O	1	22*	16	5	6	0
NS(=O)(=O)c1ccc(NC(=O)COC(=O)COc2ccc(Cl)cc2)cc1	6	-3	-3	7	4	0
CCc1c(C)nc2c(-c3ccccc3OC)c(C)[nH]n2c1=O	-9	-2	24	-1	0	1
CC(=O)c1nn(-c2cccc(Br)c2)cc1C(=O)c1ccc2ccccc2c1	9	-2	6	4	35*	1
FC(F)(F)Sc1ccc(NC(=S)NCc2ccccc2)cc1	31*	3	-19	-19	40*	11
O=C(NC1CCCCCC1)c1cccc(N2CCCC2=O)c1	32*	-3	-6	-13	6	0
SMILES	CHO-K1 Ca antag	M1 ag	M1 PAM parental	M1 PAM	CHRM1 antagonist	CHO-K1 Ca ag
CC1(C)CC(=O)C=C(Nc2ccc(O)c(C(=O)O)c2)C1	14	2	6	30*	-38	0
COc1ccc2[nH]c(=O)c(CN(Cc3cccs3)S(=O)(=O)c3cccc4nsnc34)cc2c1	-13	-3	4	-13	32*	9
CC(C)CN(C(=O)COC(=O)Cc1cccc2ccccc12)c1c(N)n(Cc2ccccc2)c(=O)[nH]c1=O	2	-4	4	9	-7	0
O=[N+]([O-])c1ccc(Sc2ccccn2)nc1	-8	-3	9	-2	9	0
Cc1ccc(NC(=O)CCCC(=O)O)c(-c2nc3ccccc3[nH]c2=O)c1	-1	-3	18	5	-11	0
Oc1ccc(Cl)cc1CNCc1ccc(Cl)cc1	-23	11	12	6	-8	4
CN(Cc1ccsc1)C(=O)CCc1nnc(CCCc2ccccc2)o1	-11	-3	17	7	-9	1
CN(C)S(=O)(=O)c1cccc(C(=O)NCc2cccs2)c1	11	-3	-12	-4	8	0
CCCn1cc(SCC(=O)Nc2cc(C)on2)c2ccccc21	-8	-3	8	17	-25	0
CCOc1ccc(NCc2cccn2-c2nnc(N3CCC(C(=O)NCCCN4CCCCC4C)CC3)s2)cc1 (centres undefined)	-12	-6	21	-23	53*	1
CCOC(=O)c1c(C)[nH]c(C(=O)NCCc2ccc(OC)c(OC)c2)c1C	0	0	-23	-1	1	2
CCOC(=O)N1CCc2c(sc3c2c(=O)n(-c2ccc(CC)cc2)c(=O)n3CC(=O)NCC2CCCO2)C1 (centres undefined)	-9	0	-7	20	-22	0
COC(=O)/N=C/c1c(NCc2ccccc2)nc2c(C)cccn2c1=O	-3	0	1	-1	2	0
COC(=O)C(Cc1ccc(OC(=O)c2ccc(C(F)(F)F)cc2)cc1)N1Cc2ccccc2C1=O (centres undefined)	25*	-1	1	-23	36*	10
Cc1cc(C)nc(-n2nc(C)cc2NC(=O)CN2CCCC2)n1	-5	-5	18	3	-4	1
Cc1cc(NC(=O)CN2C(=O)NC(C)(c3ccc(OC(F)F)cc3)C2=O)no1 (centres undefined)	-14	17*	27	7	7	9
Cc1cccc(C)c1NC(=O)COC(=O)c1cccc2c1C(=O)c1ccccc1C2=O	-6	-5	1	-1	5	1
Nc1nc(NCc2ccccc2)nc(NCc2ccccc2)c1[N+](=O)[O-]	-5	-3	24	11	-8	0
